Source: PubChem BioAssay (NCI)
About 83,000 compounds went through this panel and 20% of them were active in at least one assay; those are over-represented in the sample as a whole.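 Single-concentration screen, 48 h exposure, 96-well plates. Endpoint: percent growth. Below 10 = active.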 A number with no mark means an inactive call. Calls of active or inactive are those of the source.

System: HT29 colon
Assay: NCI-60 one-dose screen, 48 h (100 = growth as untreated, 0 = no growth, -100 = all killed)
Settings: 10 µM unless noted

Structure (SMILES)	growth
CCN(CC)CCNc1ccc(C)c2sc3cc(C)ccc3c(=O)c12	1.25% (active)
CCOC(=O)c1sc2ccc(NCc3nc[nH]c3C)cc2c1NC(=O)c1cc(OC)c(OC)c(OC)c1	88.9%
O=C(NCc1cccnc1)c1cc(-c2csc3c(=O)cc(N4CCOCC4)oc23)cc2c1OCCO2	18%
COc1ccc(/C=C(\C#N)n2nnc3ccccc32)cc1	11%
COc1ccc(C(=O)/C=C/C23c4ccccc4C(c4ccccc42)C2C(=O)NC(=O)C23)cc1 (stereo not given)	97.3%
CCN(CC)CCOc1ccc(/C(=C(\C)c2ccc(OC)c(F)c2)c2ccc(Cl)cc2)cc1	14.9%
O=C1CSC(c2ccccc2O)N1c1nnc(Cn2cnnc2)o1 (stereo not given)	99.1%
O=C1CSC(c2ccc(O)cc2)N1c1nnc(Cn2cnnc2)o1 (stereo not given)	55.8%
O=C(NCOC(O)C(Cl)(Cl)Cl)NCOC(O)C(Cl)(Cl)Cl (stereo not given)	94.4%
CCOC(=O)c1c(C)[nH]c(C(=O)CCC(=O)OC)c1C	86.7%
O=C1CC(c2ccc3c(c2)OCO3)Nc2cc3c(cc21)OCO3 (stereo not given)	1.47% (active)
O=C1/C(=C/c2ccccc2[N+](=O)[O-])COc2ccc(O)c(O)c21	5.22% (active)
Cc1nc(-c2ccccc2)cc2c(O)c(C(=O)N/N=C/c3ccc(N(C)C)cc3)[nH]c(=O)c12	72.9%
N#Cc1c(N)n2c(nc1=Nc1ccc(Cl)cc1)sc1cc(Cl)ccc12	33.4%
COc1cc(NC(=O)c2cccc(-c3cc(=O)c4c(O)c(OC)c(OC)cc4o3)c2)cc(OC)c1OC	62.8%
